What is called AC50 is the concentration giving half of the maximal activity seen.

Values joined by “and” are separate entries in the source; they are usually repeats but may differ in a detail not shown here. Identical values can stand only once. Results filed as inconclusive are left out. Some compounds were tested as several samples or in several runs, with calls that do not always agree. Active and inactive are the calls of the source. Rule for the calls: active = hit-call score of the fitted dose curve at least 0.9, where 1 is the maximum; inconclusive = response in the unintended direction; inactive = score below 0.9.

The record followed here is PubChem BioAssay (EPA / NIEHS).

In the experiment the target is Cellular tumor antigen p53 (Homo sapiens) (UniProt P04637). The experiment can be described thus: TOX21_p53_BLA_p2_ratio: Tox21 HCT-116 p53 Agonism Beta-lactamase Assay, Ratio, Phase 2 (AID 2283592). From the text: TOX21_p53_BLA_p2 is a cell-based, single-readout assay that uses HCT116, a human intestinal cell line, […] in a 1536-well plate.TOX21_p53_BLA_p2_ratio is an assay readout measuring reporter gene via receptor activity and designed using inducible reporter (beta lactamase induction) detected with GAL4 b-lactamase reporter gene. The signal is derived from the ratio of cleaved (ch2) to uncleaved (ch1) reporter gene substrate used as the measure of target activity.Data from the assay component TOX21_p53_BLA_p2_ratio was analyzed into 1 assay endpoint. This assay endpoint, TOX21_p53_BLA_p2_ratio, was analyzed in the positive analysis fitting direction relative to DMSO as the negative control and baseline of activity. Using a type of inducible reporter, gain-of-signal activity can be used to understand changes in the reporter gene as they relate to the gene TP53. Furthermore, this assay endpoint can be referred to as a primary readout, because this assay has produced multiple assay endpoints and this ratio serves a reporter gene function to understand target activity. To generalize the intended target to other relatable targets, this assay endpoint is annotated to the DNA binding intended target family, where the subfamily is tumor suppressor.
Chain of Cellular tumor antigen p53 (Homo sapiens) (P04637 whole entry, looked up, the tested form may be a part): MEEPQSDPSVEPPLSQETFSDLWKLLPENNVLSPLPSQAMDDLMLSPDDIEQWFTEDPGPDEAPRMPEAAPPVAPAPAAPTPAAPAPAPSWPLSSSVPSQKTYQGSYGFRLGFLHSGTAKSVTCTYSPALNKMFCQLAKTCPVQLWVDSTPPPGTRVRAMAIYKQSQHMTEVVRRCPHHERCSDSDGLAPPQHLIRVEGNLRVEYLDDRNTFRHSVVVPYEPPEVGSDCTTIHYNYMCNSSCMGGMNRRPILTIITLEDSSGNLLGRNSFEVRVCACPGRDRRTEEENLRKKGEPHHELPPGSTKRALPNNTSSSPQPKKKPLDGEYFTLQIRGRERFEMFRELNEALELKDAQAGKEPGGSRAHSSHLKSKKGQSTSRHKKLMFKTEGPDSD
Thawing Method: Place 14 mL of pre-warmed thaw medium into a 15 mL of conical tub. Remove the vial of cells to be thawed from liquid nitrogen and thaw rapidly by placing at 37C in a water bath with gentle agitation for 1-2 minutes. Decontaminate the vial by wiping with 70% ethanol before opening in a biological safety cabinet. Transfer the vial contents drop-wise into 14 mL of thaw medium in a sterile 15-mL conical tub. Centrifuge cells at 900 rpm for 4 minutes and resuspend in thaw medium. Transfer contents to the T75 tissue culture flask containing Thaw Medium and place flask in a humidified 37C/5% CO2 incubator. Switch to growth medium at first passage.Propagation Method: Aspirate medium, rinse once in DPBS, add 0.25% Trypsin/EDTA and swirl to coat the cell evenly. Add an equal volume of Growth Medium to inactivate Trypsin after 2-3 minutes incubation at 37C. Centrifuge cells at 900 rpm for 4 minutes and resuspend in growth medium. Cell should be passage or fed at least twice a week.Assay Protocol: Harvest cells from culture in growth medium and resuspend in assay medium. 2.2 Dispense 4000 cells/5 uL/well into 1536-well black/clear bottom plates using a Multidrop dispenser. After the cells were incubated at 37C for 5 hours, 23 nL of compounds dissolved in DMSO were transferred to the assay plate by a PinTool resulting in a 217-fold dilution. Incubate the plates for 16 hours at 37C, 5% CO2. Add 1 uL of 6X LiveBLAzer FRET B/G (CCF4-AM) Substrate Mixture to each well using a BioRAPTR dispenser and incubate the plates at room temperature for 2 hours. Measure fluorescence intensity at 460 and 530 nm emission and 405 nm excitation by an Envision detector. Data is expressed as the ratio of 460nm/530nm emissions. Add 4 uL of Cell-titer Glo to each well using BioRAPTR and incubate the plates at room temperature for 2 hours. Measure fluorescence intensity by a VewLux plate reader.
For the compound `CC(CN1c2ccccc2Sc2ccccc21)N(C)C` (stereo not given), the AC50 is 43.6 µM (active) and the outcome was inactive.

Turning to `Cc1ccc2ccccc2n1`, the result was inactive.

Take `CCCCC(CC)COCCC#N` (stereo not given): the result was inactive.

With `CCN(CC)c1ccc2c(-c3ccccc3C(=O)O)c3ccc(=[N+](CC)CC)cc-3oc2c1`, the outcome was inactive.

For the compound `OC1OC[C@@H](O)[C@H](O)[C@H]1O` (stereo not given in full), the result was inactive.

As to `NCCCCCCN`, the outcome was inactive.

On to `Fc1c(F)c(F)c(Br)c(F)c1F`, for which the result was inactive.

Take `Nc1ccc(S(N)(=O)=O)cc1`: the outcome was inactive.

Turning to `CCn1c2ccccc2c2cc(N)ccc21`, the result was inactive; the AC50 was 65.1 µM (active) and 74.2 µM (active).

As to `COc1ccc(Cl)cc1C`, the result was inactive.

As to `Cc1ccc(S)cc1`, the result was inactive.

With `CC1(C)C(=O)N(Br)C(=O)N1Cl`, the result was inactive.

`CC(C)Oc1ccccc1O`: the result was inactive.

As to `CCCCNC(=O)NS(=O)(=O)c1ccc(N)cc1`, the outcome was inactive.

Regarding `CCCC(=O)C(C)=O`, the result was inactive.

`CNC(=O)Oc1ccc2c(c1)[C@]1(C)CCN(C)[C@@H]1N2C`: the outcome was inactive.

With `c1ccc2c(c1)c1cccc3ccc4cccc2c4c31`, the AC50 is 15 µM (active) and the result was inactive.

For the compound `O=C(O)CN(CCN(CC(=O)O)CC(=O)O)CCN(CC(=O)O)CC(=O)O`, the result was inactive.

As to `O=C(O)c1cccc([N+](=O)[O-])c1`, the result was inactive.

On to `CCCCCCCCCCCCCCCCCC(=O)OCC(CC)CCCC` (stereo not given), for which the outcome was inactive.

`COc1ccc(O)cc1`: the result was inactive.

Turning to `CCCCCCCCCCCCN`, the outcome was inactive and the AC50 was 85 µM (active).

For `COC(=O)OC`, the result was inactive.

`CC(C)=CCO`: the result was inactive.

For the compound `CCCCCCCCCCC(CO)CCCCCCCC` (stereo not given), the result was inactive.

On to `CN1[C@@H]2CC(OC(=O)[C@H](CO)c3ccccc3)C[C@H]1[C@@H]1O[C@@H]12` (stereo not given in full), for which the result was inactive.

For the compound `CC(C)OP(=O)(CP(=O)(OC(C)C)OC(C)C)OC(C)C`, the outcome was inactive.

As for `CNC[C@H](O)c1cccc(O)c1`, the result was inactive.

Regarding `CC1(C)[C@H]2CC[C@]1(C)[C@H](O)C2`, the result was inactive.

For `CC1CC(OC(=O)c2ccccc2O)CC(C)(C)C1` (stereo not given), the result was inactive.

With `CC1=CCC(O)(C(C)C)CC1` (stereo not given), the result was inactive.

As to `NNc1nc(-c2ccc(N)cc2)cs1`, the outcome was inactive.

As to `O=C(O)CCSCCC(=O)O`, the outcome was inactive.

As for `CC(=O)C(=O)O`, the outcome was inactive.

Regarding `Cc1ccc(Nc2ccc(O)c3c2C(=O)c2ccccc2C3=O)cc1`, the outcome was inactive.

In the case of `CCOC(=S)SSC(=S)OCC`, the result was inactive.
